An excerpt weighted towards active compounds, which were near 1.1% of everything screened.
HDAC3 inhib = HDAC3 deacetylase inhibitors, primary screen, biochemical, fluorescence, cell-free homogeneous; Histone deacetylase 3 (Homo sapiens), O15379; recombinant HDAC3, fluorogenic peptide/trypsin coupled; inhibition, % at 8.3 µM; hit rate 0.15% among 320,000; in the data active = inhibition above about 26%, passing the limit was not always enough; inconclusive = no clear call, values can overlap the other calls
C-LANA FP = inhibitors of KSHV C-LANA binding to DNA, primary screen, biochemical, fluorescence polarization, FAM-LBS DNA, MBP-C-LANA, single point; Kaposi's sarcoma herpesvirus LANA C-terminal domain (residues 932-1162) DNA binding; hit rate 0.078% among 340,000; inhibition, % at 9 µM;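 active = highest replicate inhibition at or above 60% at 9 µM, even if other replicates fall short; inactive = all replicates below 60% inhibition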;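 also: 0% = neutral control wells and 100% = 4 µM acridine orange control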
Keap1-Nrf2 PPI = Keap1-Nrf2 protein-protein interaction inhibitors, primary screen, biochemical, fluorescence polarization, single point; Keap1 Kelch-Nrf2 peptide fluorescence polarization, 1536-well; Kelch-like ECH-associated protein 1 (Homo sapiens), Q14145; inhibition, % at 9.4 µM; hit rate 0.15% among 340,000; in the data active = inhibition above about 12%; inconclusive = no clear call, values can overlap the other calls; inactive = below about 7.3%;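 also: human Keap1 Kelch domain with fluorescein labeled Nrf2 9mer peptide probe; 0% = neutral control wells and 100% = peptide positive control; higher means more block of Keap1 binding to Nrf2 peptide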
CASP6 VEID inh = human caspase-6 inhibitors, primary screen, biochemical, VEID-R110 fluorescence, single point, set 2 | purified caspase-6, Z-VEID-R110 cleavage fluorescence | inhibition, % at 12.5 µM | hit rate 0.53% among 350,000 | AID 686996, 2013;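 active = mean inhibition across replicates at least about 35%, with every replicate also reaching that limit, limit read from the data; inconclusive = only one of the two criteria met; inactive = neither criterion met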;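 also: 0% = median of neutral control wells and 100% = no fluorescence left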
Target sequence (P55212 24-179 limits assumed): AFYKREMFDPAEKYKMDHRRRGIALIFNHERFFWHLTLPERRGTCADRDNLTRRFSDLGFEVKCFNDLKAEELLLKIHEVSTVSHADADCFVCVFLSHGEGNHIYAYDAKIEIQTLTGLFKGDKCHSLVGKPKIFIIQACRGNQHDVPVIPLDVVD
Target sequence (P55212 194-293 limits assumed): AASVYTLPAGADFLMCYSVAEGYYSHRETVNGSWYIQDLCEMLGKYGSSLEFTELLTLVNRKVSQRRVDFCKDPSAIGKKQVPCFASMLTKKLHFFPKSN
NSD2 inh = NSD2 histone methyltransferase inhibitors, primary screen, biochemical, AlphaScreen, single concentration, set 2. inhibition, % at 12.5 µM. Histone-lysine N-methyltransferase NSD2 (Homo sapiens), O96028. NSD2 peptide methylation, 120 min. hit rate 0.54% among 310,000; in the data active = inhibition above about 50%
Glyco luc inh = increase of ERlucT glycosylation luciferase signal, primary screen, N-linked glycosylation inhibitor project, D54 ERlucT cells, luminescence, set 2. D54 ERlucT glycosylation luciferase reporter, 24 h; percent of 100 nM tunicamycin response. reporter increase, % at 12.5 µM. hit rate 0.23% among 360,000;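 active = mean luciferase reporter signal, scaled so untreated is 0 and the glycosylation-blocking control 100, at or above a set limit in every replicate; inconclusive = mean reaches the limit but not every replicate does; inactive = mean below the limit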;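 also: luciferase carries N-glycosylation sites so blocking glycosylation raises the light; 0% = median of neutral control wells and 100% = median of 100 nM tunicamycin wells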
CASP1 counter = human caspase-1 inhibitors, dose response, selectivity assay for caspase-6 inhibitor project, biochemical, Z-YVAD-R110 fluorescence, cherry-pick, set 2. AID 743289, 2014. purified caspase-1, Z-YVAD-R110 cleavage fluorescence. activity change, negative = inhibition, % at 35 µM. 100 tested, under 10 active. shares compounds with CASP6 VEID inh;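 active = compounds lowering fluorescence whose fitted half-maximal concentration is no more than twice their top tested dose; inconclusive = flat fit with 30 to 70% inhibition, or poor fit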
Target sequence (P29466 whole entry, looked up): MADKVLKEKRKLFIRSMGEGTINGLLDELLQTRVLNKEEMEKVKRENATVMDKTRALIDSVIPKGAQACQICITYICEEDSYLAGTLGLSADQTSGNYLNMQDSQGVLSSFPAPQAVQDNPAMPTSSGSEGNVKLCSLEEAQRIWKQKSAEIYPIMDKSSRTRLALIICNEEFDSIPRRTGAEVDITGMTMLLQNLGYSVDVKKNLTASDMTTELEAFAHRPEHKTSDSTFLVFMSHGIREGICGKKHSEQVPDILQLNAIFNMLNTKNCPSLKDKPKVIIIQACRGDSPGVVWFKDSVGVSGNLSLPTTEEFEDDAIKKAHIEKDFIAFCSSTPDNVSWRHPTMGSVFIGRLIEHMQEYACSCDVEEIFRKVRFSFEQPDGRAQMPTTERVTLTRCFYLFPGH
The depositor's hits bear a star.

What do the screens show for `O=C(O)CCN1C(=O)/C(=C\c2cccc(OCc3ccccc3)c2)SC1=S`?
HDAC3 inhib: -2.8; C-LANA FP: -0.6; Keap1-Nrf2 PPI: 4.8; CASP6 VEID inh: 0.8; NSD2 inh: -5.6; Glyco luc inh: 0.9

Results for COc1ccc(N2Cc3cccc(C(=O)O)c3C2=O)cc1 ?
C-LANA FP: 11.2; Keap1-Nrf2 PPI: -1.1; Glyco luc inh: 1.8

What do the screens show for `CCOC(=O)[C@H](Cc1c[nH]c2ccccc12)NC(=O)CN=[N+]=[N-]`?
CASP6 VEID inh: 38.1*; CASP1 counter: -1.0

What do the screens show for `COc1ccccc1C(=O)N1C[C@@H]2[C@H](c3ccccc31)[C@H](CO)N2C(=O)Cc1cccnc1`?
CASP6 VEID inh: 3.1

How did COc1ccc(N/C(=N\c2nc(C)cc(C)n2)NC(C)=O)cc1OC do in these assays?
HDAC3 inhib: -8.3; C-LANA FP: 1.0; Keap1-Nrf2 PPI: 3.2; NSD2 inh: -2.5; Glyco luc inh: -0.1

How did CN(C)C(=O)C[C@@H]1C[C@@H]2c3cc(NC(=O)Nc4ccccc4F)ccc3O[C@@H]2[C@H](CO)O1 do in these assays?
CASP6 VEID inh: -2.3

What do the screens show for `COc1ccc(OC)c(C2CC(=O)N3CN(c4ccccc4F)CSC3=C2C#N)c1` (stereo unspecified)?
HDAC3 inhib: inconclusive; C-LANA FP: 1.6; Keap1-Nrf2 PPI: -7.8; CASP6 VEID inh: 4.0; Glyco luc inh: 1.7

What do the screens show for `Nc1ccc(Nc2ccccc2)c(S(=O)(=O)O)c1`?
HDAC3 inhib: -24.9; C-LANA FP: 39.5; Keap1-Nrf2 PPI: 1.6; CASP6 VEID inh: 85.7*; NSD2 inh: 93.7*; Glyco luc inh: 1.7; CASP1 counter: -8.4

What do the screens show for `Cc1ccccc1S(=O)(=O)N1C[C@H](O)COC[C@@H]2O[C@H](CC(=O)N3CCC(Cc4ccccc4)CC3)CC[C@H]21`?
CASP6 VEID inh: -3.3

Results for CCCCN(C(=O)c1cccc(-n2cccc2)c1)c1c(N)n(Cc2ccccc2)c(=O)[nH]c1=O ?
HDAC3 inhib: 3.6; C-LANA FP: -1.2; Keap1-Nrf2 PPI: -2.7; CASP6 VEID inh: 56.7*; NSD2 inh: 0.0; Glyco luc inh: 0.8; CASP1 counter: -0.7

Results for COc1ccc(OC)c(Nc2cc3ccccc3c(=O)[nH]2)c1 ?
HDAC3 inhib: -2.7; C-LANA FP: -0.8; Keap1-Nrf2 PPI: 0.1; CASP6 VEID inh: 99.0*; Glyco luc inh: 32.6*; CASP1 counter: 23.0

How did O=C(O)C1Nc2c(Cl)cc(Cl)c(Cl)c2C2C=CCC12 (stereo unspecified) do in these assays?
HDAC3 inhib: -3.1; C-LANA FP: 1.5; Keap1-Nrf2 PPI: -1.0; CASP6 VEID inh: 39.6*; NSD2 inh: 12.9; Glyco luc inh: -0.3; CASP1 counter: 20.9

How did O=c1oc(-c2ccccc2)nc2sc3c(c12)CCC3 do in these assays?
HDAC3 inhib: 9.5; C-LANA FP: 3.0; Keap1-Nrf2 PPI: -5.3; CASP6 VEID inh: 71.6*; NSD2 inh: 16.0; Glyco luc inh: 0.8; CASP1 counter: -3.9

How did Oc1cc(NCCc2cccnc2)cc2cccnc12 do in these assays?
HDAC3 inhib: -2.4; C-LANA FP: 4.5; Keap1-Nrf2 PPI: 7.1; CASP6 VEID inh: 48.8*; Glyco luc inh: 11.2; CASP1 counter: 4.7

How did CCCCNC(=O)c1nc(C2CCNCC2)oc1-c1cccc(C(F)(F)F)c1 do in these assays?
CASP6 VEID inh: 92.3*; CASP1 counter: -1.6

What do the screens show for `O=C1Cc2ccccc2C(=O)N1`?
CASP6 VEID inh: 99.3*; CASP1 counter: -7.1

How did C[C@H]1CN([C@@H](C)CO)C(=O)Cc2cc(NC(=O)Nc3cccc4ccccc34)ccc2O[C@@H]1CN(C)S(=O)(=O)c1ccc(Cl)cc1 do in these assays?
CASP6 VEID inh: 3.6

How did O=C1c2ccc(Oc3cccc([N+](=O)[O-])c3)cc2C(=O)N1c1ccccn1 do in these assays?
HDAC3 inhib: 5.5; C-LANA FP: -0.6; Keap1-Nrf2 PPI: -4.1; CASP6 VEID inh: -0.2; NSD2 inh: 6.8; Glyco luc inh: 1.5

How did NS(=O)(=O)c1ccc(NC(=O)COC(=O)c2ccc([N+](=O)[O-])s2)cc1 do in these assays?
HDAC3 inhib: 3.1; C-LANA FP: -0.5; Keap1-Nrf2 PPI: -6.1; CASP6 VEID inh: 91.8*; Glyco luc inh: 0.3; CASP1 counter: 4.5

What do the screens show for `COc1cc(C)c2c(c1C=O)Oc1c(c(C)c(O)c3c1C(O)OC3=O)OC2=O` (stereo unspecified)?
HDAC3 inhib: -1.8; C-LANA FP: 9.2; Keap1-Nrf2 PPI: 4.0; CASP6 VEID inh: 78.0*; Glyco luc inh: 2.6; CASP1 counter: -2.5

Results for C[C@H]1CN([C@@H](C)CO)S(=O)(=O)c2ccc(C#CC3CC3)cc2O[C@@H]1CN(C)C(=O)CC1CC1 ?
CASP6 VEID inh: -1.1

What do the screens show for `COc1cc(-c2ccc(Nc3ccccc3C(=O)O)c(OC)c2)ccc1Nc1ccccc1C(=O)O`?
C-LANA FP: 54.1; Keap1-Nrf2 PPI: -2.2; CASP6 VEID inh: 39.5*; NSD2 inh: 80.2*; Glyco luc inh: -8.4; CASP1 counter: -3.0

What do the screens show for `C#CCOCCOCCOCCNc1nc(N2CCN(C(=O)CCCCCCCCCCNC(=O)[C@H]([C@@H](C)CC)n3cc(CCCCN=C(N)N)nn3)CC2)nc(N2CCN(C(=O)CCCCCCCCCCNC(=O)[C@H](CCCN=C(N)N)n3cc(C[C@@H](C)CC)nn3)CC2)n1`?
HDAC3 inhib: -8.5

What do the screens show for `COc1ccc(S(=O)(=O)Nc2cc(Sc3ncn[nH]3)c(O)c3ccccc23)cc1`?
NSD2 inh: 165.1*; CASP1 counter: 2.7

Results for O=c1oc2ccccc2c2oc3cc(O)c(O)cc3c12 ?
HDAC3 inhib: -0.4; C-LANA FP: -1.9; Keap1-Nrf2 PPI: -4.3; CASP6 VEID inh: 43.7*; Glyco luc inh: 4.7; CASP1 counter: -0.2

Results for CCn1cnc2cc(NCc3ccc(OC)cc3)ccc21 ?
HDAC3 inhib: -5.7; C-LANA FP: 2.6; Keap1-Nrf2 PPI: 2.2; NSD2 inh: -2.8; Glyco luc inh: 1.5

Results for CO[C@@H]1CN(C)C(=O)c2ccc(NC(=O)C3CC3)cc2OC[C@H](C)N(CC2CCOCC2)C[C@@H]1C ?
CASP6 VEID inh: 5.3

Results for Cc1ccc2nc3c(c(C(=O)O)c2c1)CCC3 ?
HDAC3 inhib: -1.0; C-LANA FP: 3.4; Keap1-Nrf2 PPI: 0.3; CASP6 VEID inh: 31.6; NSD2 inh: 6.6; Glyco luc inh: 1.0

Results for C[C@@H]1CCCCO[C@@H](CN(C)C)[C@H](C)CN([C@H](C)CO)C(=O)c2cc(NC(=O)Nc3ccc4c(c3)OCO4)ccc2O1 ?
CASP6 VEID inh: -3.4

Screening results as filed in PubChem BioAssay.
